Sampled rows, rich in hits. Any-hit rate of the full collection: about 2.5%.
MEKK2mut PB1 HTS: signal of MEK5 binding to mutant human MEKK2 PB1 domain; percent response, % at 10 µM; AID 1530; bead flow cytometry, Alexa488-MEK5 binding to MEKK2 mutant; actives 0.35% (n = 290,000); in the data active = percent response above about 24%, passing the limit was not always enough
GRK2 inh: human GRK2 inhibition via aptamer displacement; P25098; bead flow cytometry, FAM-aptamer displacement from GRK2; inhibition of aptamer binding, % at 10 µM; actives 0.59% (n = 330,000);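 active = inhibition of aptamer binding above 40%, roughly 3 SD of noise, on plates passing a quality check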;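 also: median bead fluorescence of bound FAM aptamer so fluorescent compounds give negative values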
MEKK2 WT-MEK5: raises or lowers MEK5 binding to wildtype human MEKK2 PB1 domain; Q9Y2U5; bead flow cytometry, Alexa488-MEK5 binding to MEKK2 WT; actives lie on both sides; binding response (% of control), % at 10 µM; actives 1.1% (n = 290,000); AID 1531; in the data active = binding response below about 67% or above about 130%
MEKK3 PB1 HTS: modulators (inhibitors or enhancers) of MEK5 binding to human MEKK3 PB1 domain; Q99759; binding response (% of control), % at 10 µM; bead-based flow cytometry, Alexa488-MEK5 binding to MEKK3; actives lie on both sides; 0 = blocked by unlabeled MEK5, 100 = vehicle; AID 1529; actives 1.4% (n = 290,000);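 active = binding response more than 3 SD above or below the average of its plate-row segment, actives on both sides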;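 also: Alexa488 bead fluorescence after subtracting the streptavidin-only scavenger bead signal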
Target sequence (Q99759 whole entry, looked up, the tested form may be a part): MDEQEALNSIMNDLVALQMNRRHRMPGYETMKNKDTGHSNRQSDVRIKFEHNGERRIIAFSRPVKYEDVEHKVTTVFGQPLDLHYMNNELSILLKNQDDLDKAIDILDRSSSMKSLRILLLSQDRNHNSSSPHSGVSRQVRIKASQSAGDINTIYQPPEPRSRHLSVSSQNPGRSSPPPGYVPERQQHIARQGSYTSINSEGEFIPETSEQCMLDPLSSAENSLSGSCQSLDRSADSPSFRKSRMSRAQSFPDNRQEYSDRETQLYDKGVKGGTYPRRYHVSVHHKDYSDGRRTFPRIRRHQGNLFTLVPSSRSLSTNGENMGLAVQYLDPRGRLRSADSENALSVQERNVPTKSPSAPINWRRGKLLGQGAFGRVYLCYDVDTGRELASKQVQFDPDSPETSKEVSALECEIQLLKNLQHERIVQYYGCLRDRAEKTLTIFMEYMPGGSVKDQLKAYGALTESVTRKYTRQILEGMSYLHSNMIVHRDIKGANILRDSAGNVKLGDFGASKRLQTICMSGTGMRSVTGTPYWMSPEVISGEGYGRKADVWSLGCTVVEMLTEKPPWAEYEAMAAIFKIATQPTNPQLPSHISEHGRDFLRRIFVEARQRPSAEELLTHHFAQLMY
MEKK2wt confirm: raises or lowers MEK5 binding to wildtype human MEKK2, retest. actives 2.4% (n = 5,900). shares compounds with MEKK3 PB1 HTS. AID 1892. bead flow cytometry, Alexa488-MEK5 binding to MEKK2 WT; actives lie on both sides. binding response (% of control), % at 10 µM; in the data active = binding response below about 16% or above about 210%; inactive = in between
MEKK2mut-MEK5: signal of MEK5 binding to mutant human MEKK2, retest. shares compounds with MEKK3 PB1 HTS. bead flow cytometry, Alexa488-MEK5 binding to MEKK2 mutant. percent response, % at 10 µM. actives 2% (n = 5,900); in the data active = percent response mostly above about 71%, no sharp cut-off; inactive = mostly below about 38%;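 also: higher means compound restores mutant binding toward wildtype level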
MEKK3-MEK5 inh: MEKK3-MEK5 PB1 inhibition, single concentration confirmation | shares compounds with MEKK3 PB1 HTS | actives 1.8% (n = 5,900) | binding response (% of control), % at 10 µM | AID 1894 | bead flow cytometry, Alexa488-MEK5 binding to MEKK3; stronger effect = lower value;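 active = binding response below 72% of control, or above a set upper limit, though filed actives all read lower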;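 also: 100% = DMSO only wells and 0% = binding blocked by excess unlabeled MEK5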
* marks the source's active call; other numbers are inactive results; [ ] = another dose, or the depositor's remark.

Results for CC(C)c1ccc2c(c1)CCC1C(C)(CN)CCCC21C (stereo not drawn) ?
MEKK2mut PB1 HTS: 25.0*; GRK2 inh: 0.0; MEKK2 WT-MEK5: 155.0*; MEKK3 PB1 HTS: 36.0*[inhibitor]

Results for CC(C)C(NC(=O)C12CC3CC(CC(C3)C1)C2)C(=O)N/N=C/C1=C(N2CCOCC2)C(=C\c2ccc([N+](=O)[O-])cc2)/CC1 (stereo not drawn) ?
MEKK2mut PB1 HTS: 3.0; GRK2 inh: 3.0; MEKK2 WT-MEK5: -2.0*; MEKK3 PB1 HTS: 96.0

Results for COC(=O)C(NC(=O)c1ccco1)(Nc1cc(C)ccn1)C(F)(F)F (stereo not drawn) ?
MEKK2mut PB1 HTS: -15.0; GRK2 inh: 2.0; MEKK2 WT-MEK5: 82.0; MEKK3 PB1 HTS: 78.0

How did COC(=O)c1ccc(S(=O)(=O)N2CCCN(Cc3cccc(Br)c3F)CC2)n1C do in these assays?
MEKK2mut PB1 HTS: -38.0; GRK2 inh: 0.0; MEKK2 WT-MEK5: 53.0*[inhibitor]; MEKK3 PB1 HTS: 73.0*[inhibitor]; MEKK2wt confirm: 95.0; MEKK2mut-MEK5: -4.0; MEKK3-MEK5 inh: 98.0

How did N=C1SC(CC(=O)Nc2ccccc2[N+](=O)[O-])C(=O)N1c1ccccc1 (stereo not drawn) do in these assays?
MEKK2mut PB1 HTS: 3.0; GRK2 inh: 3.0; MEKK2 WT-MEK5: 115.0; MEKK3 PB1 HTS: 113.0

Results for CN(C)CCNC(=O)c1cc2c(s1)-c1ccccc1OC2 ?
MEKK2mut PB1 HTS: 24.0*; GRK2 inh: 0.0; MEKK2 WT-MEK5: 132.0; MEKK3 PB1 HTS: 112.0; MEKK2wt confirm: 108.0; MEKK2mut-MEK5: 2.0; MEKK3-MEK5 inh: 99.0

How did COc1ccc(CCNS(=O)(=O)c2ccc(Br)cc2)cc1OC do in these assays?
MEKK2mut PB1 HTS: 5.0; GRK2 inh: 0.0; MEKK2 WT-MEK5: 109.0; MEKK3 PB1 HTS: 106.0

How did C[C@H]1CN([C@@H](C)CO)C(=O)Cc2cc(NC(=O)CCC(F)(F)F)ccc2O[C@H]1CN(C)CC1CC1 do in these assays?
GRK2 inh: 0.0

How did CC1(C)C(=O)OC(c2cccn2-c2ccc([N+](=O)[O-])cc2)C2(CCCCC2)C1=O (stereo not drawn) do in these assays?
MEKK2mut PB1 HTS: -1.0; GRK2 inh: 3.0; MEKK2 WT-MEK5: 98.0; MEKK3 PB1 HTS: 89.0

What do the screens show for `CC(C)(CNc1ccc([N+](=O)[O-])cc1Cl)N1CCOCC1`?
MEKK2mut PB1 HTS: 1.0; GRK2 inh: 0.0; MEKK2 WT-MEK5: 100.0; MEKK3 PB1 HTS: 98.0

How did CCOC(=O)c1c(C)[nH]c(C(=O)NCc2ccco2)c1C do in these assays?
MEKK2mut PB1 HTS: 6.0; GRK2 inh: 0.0; MEKK2 WT-MEK5: 122.0; MEKK3 PB1 HTS: 143.0*; MEKK2wt confirm: 96.0; MEKK2mut-MEK5: 0.0; MEKK3-MEK5 inh: 97.0

What do the screens show for `OCCNc1nc(Nc2ccccc2)nc2ccccc12`?
MEKK2mut PB1 HTS: 3.0; GRK2 inh: 0.0; MEKK2 WT-MEK5: 110.0; MEKK3 PB1 HTS: 110.0

How did CC(=O)c1sc(N)c(C(=O)OC(C)C)c1C do in these assays?
MEKK2mut PB1 HTS: 1.0; GRK2 inh: 0.0; MEKK2 WT-MEK5: 107.0; MEKK3 PB1 HTS: 105.0

How did CN(C)c1ccc(CNc2ccc3c(c2)ncn3C)cc1 do in these assays?
MEKK2mut PB1 HTS: 6.0; GRK2 inh: 0.0; MEKK2 WT-MEK5: 112.0; MEKK3 PB1 HTS: 109.0

How did CCn1nc(C(=O)Nc2cccc3ccccc23)c(Cl)c1Cl do in these assays?
MEKK2mut PB1 HTS: -1.0; GRK2 inh: 0.0; MEKK2 WT-MEK5: 85.0; MEKK3 PB1 HTS: 96.0

How did CC(C)(C)N(Cc1ccccc1)C(=O)COC(=O)c1ccc2ccccc2n1 do in these assays?
GRK2 inh: 1.0

Results for O=C(CNC(=O)c1cccc(F)c1)NC1CC1 ?
GRK2 inh: 0.0

How did O=C(Nc1cccc2ccccc12)NC1Cc2ccccc2C1 do in these assays?
MEKK2mut PB1 HTS: -10.0; GRK2 inh: 1.0; MEKK2 WT-MEK5: 82.0; MEKK3 PB1 HTS: 73.0*[inhibitor]; MEKK2wt confirm: 111.0; MEKK2mut-MEK5: 3.0; MEKK3-MEK5 inh: 98.0

Results for Cc1ccc(Nc2nc(NCc3ccco3)c3ccccc3n2)cc1 ?
MEKK2mut PB1 HTS: 77.0*; GRK2 inh: 0.0; MEKK2 WT-MEK5: 191.0*; MEKK3 PB1 HTS: 107.0; MEKK2wt confirm: 177.0; MEKK2mut-MEK5: 49.0; MEKK3-MEK5 inh: 102.0

How did COc1ccccc1NC(=O)CN1C(=O)CSC(C)C1=O (stereo not drawn) do in these assays?
MEKK2mut PB1 HTS: 0.0; GRK2 inh: 2.0; MEKK2 WT-MEK5: 96.0; MEKK3 PB1 HTS: 79.0

Results for CC(C)NS(=O)(=O)c1ccc(NC(=O)C(C)Oc2ccc(C(=O)c3ccccc3)cc2)cc1 (stereo not drawn) ?
MEKK2mut PB1 HTS: -1.0; GRK2 inh: 0.0; MEKK2 WT-MEK5: 100.0; MEKK3 PB1 HTS: 147.0*; MEKK2wt confirm: 97.0; MEKK2mut-MEK5: -9.0; MEKK3-MEK5 inh: 102.0

How did COc1cc(/C=N\Nc2nc3ccccc3[nH]2)cc(OC)c1OC do in these assays?
MEKK2mut PB1 HTS: 4.0; GRK2 inh: 0.0; MEKK2 WT-MEK5: 112.0; MEKK3 PB1 HTS: 106.0

What do the screens show for `Cc1ccc(Nc2nc(NCCCN3CCOCC3)nc(N)c2[N+](=O)[O-])cc1C`?
MEKK2mut PB1 HTS: 21.0; GRK2 inh: 0.0; MEKK2 WT-MEK5: 148.0*; MEKK3 PB1 HTS: 106.0; MEKK2wt confirm: 131.0; MEKK2mut-MEK5: 15.0; MEKK3-MEK5 inh: 102.0

How did C=CCNC(=O)/C=C/c1cccs1 do in these assays?
MEKK2mut PB1 HTS: -1.0; GRK2 inh: 9.0; MEKK2 WT-MEK5: 112.0; MEKK3 PB1 HTS: 135.0*; MEKK2wt confirm: 115.0; MEKK2mut-MEK5: 17.0; MEKK3-MEK5 inh: 108.0

Results for COc1cccc(CN(C)C(=O)CN2C(=O)NC(c3ccccc3)(c3ccccc3)C2=O)c1OC ?
GRK2 inh: 1.0

Results for CN(C)c1ccc(S(=O)(=O)N2CCC(Cc3ccccc3)CC2)cn1 ?
GRK2 inh: 0.0

What do the screens show for `Cc1ccc(C)c(OCC(O)CN2CCC(CN3C(=O)c4cccc5cccc(c45)C3=O)CC2)c1` (stereo not drawn)?
MEKK2mut PB1 HTS: 6.0; GRK2 inh: 0.0; MEKK2 WT-MEK5: 162.0*; MEKK3 PB1 HTS: 112.0

Compound activity (PubChem)
